Measurements as given in PubChem BioAssay (NCATS).
Results filed as inconclusive are left out. The source made the active and inactive calls. Unless noted, calls follow the shape of the dose curve; as a rule, active = well fitted curve in either direction with a large enough effect (not every such curve was filed as active); inconclusive = small, poorly fitted or top-dose-only effect, or another doubt; inactive = flat fitted curve, though single readings scatter.

Legend:
[1] = NFAT Signaling Pathway (AID 444); details: Jurkat NFAT-bla M1, carbachol, beta-lactamase ratio, 5 h;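 also: carbachol stimulus at about its EC50 of 1 µM final; % is scaled to controls: 0 for no effect and ±100 for the full control effect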
Method in brief: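 Jurkat cells with NFAT-driven β-lactamase reporter and co-expressed M1 receptor, stimulated with carbachol (final 1 uM, ~EC50), compound titration, 5 h at 37 °C. CCF4 loaded 1 h at RT; 460/530 nm ratio gave %activity and AC50.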

[2] = biological target: Glucocorticoid receptor (Homo sapiens) (UniProt P04150); assay: GR-GFP Redistribution (AID 450;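 active = compounds whose dose series gives a full or clear partial fitted curve of increased nuclear translocation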; also: potency is read from the fitted curve at half-maximal effect); details: U2OS GR-GFP nuclear translocation, laser cytometry, 2 h
[3] = biological target: Cytochrome P450 3A4 (Homo sapiens) (UniProt P08684); assay: qHTS Assay for Inhibitors and Substrates of Cytochrome P450 3A4 (AID 884; active = well fitted curve in the direction sought with a large enough effect; an effect the other way counts as inactive or inconclusive; also: % is scaled to controls: 0 for no effect and ±100 for the full control effect; nearly all actives have a fitted effect of over 50% in size); details: recombinant CYP3A4, Luciferin-PPXE luminescence; series mostly up to 57.1 µM
Method in brief: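 20 nM human CYP3A4 with 25 uM Luciferin-PPXE (at KM) in 200 mM KPO4, preincubated 10 min with compound; NADPH regeneration started a 60 min RT reaction. Luciferin detected by luminescence, normalized to 57 uM ketoconazole as full inhibition.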

[4] = Confirmation and Secondary Assay for Modulators of Hemoglobin Beta Chain Splicing at IVS2 654 locus (AID 910; active = well fitted curve in the direction sought with a large enough effect; an effect the other way counts as inactive or inconclusive;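 also: HeLa cells stably carrying EGFP split by mutant beta-globin IVS2-654 intron; % of control where 0% means no effect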); details: HeLa EGFP-654 splicing reporter, GFP fluorescence, 48 h; series mostly up to 46.1 µM
Method in brief: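 HeLa cells stably expressing EGFP interrupted by β-globin IVS2-654 intron, seeded overnight in Opti-MEM/2% FCS, then treated 2 days at 37 °C. Restored splicing read as total peak GFP intensity per well by laser scanning cytometry (488 nm excitation, 500–520 nm emission); 500 nM antisense PNA as control.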

[5] = Confirmation and Secondary Assay for Modulators of Hemoglobin Beta Chain Splicing at IVS2 705 locus (AID 930; active = well fitted curve in the direction sought with a large enough effect; an effect the other way counts as inactive or inconclusive;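 also: HeLa cells stably expressing the EGFP-705 splicing reporter; GFP fluorescence per well restored by corrected splicing of the IVS2-705 intron in EGFP; % of control where 0% means no effect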); details: HeLa EGFP-705 splicing reporter, GFP fluorescence, 48 h; series mostly up to 46.1 µM
Method in brief: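 Per-well GFP, captured at 1 x 8 µm resolution with 488 nm excitation, served as the read-out for HeLa EGFP-705 cells incubated 2 days with test compound versus DMSO.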

[6] = biological target: Cytochrome P450 2D6 (Homo sapiens) (UniProt P10635); assay: qHTS Assay for Inhibitors and Substrates of Cytochrome P450 2D6 (AID 891; active = well fitted curve in the direction sought with a large enough effect; an effect the other way counts as inactive or inconclusive; also: potency is read from the fitted curve at half-maximal effect; nearly all actives have a fitted effect of over 60% in size); details: recombinant CYP2D6, luciferin-ME EGE luminescence; series mostly up to 57.1 µM
Method in brief: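 Human CYP2D6 (5 nM) with 30 uM Luciferin-ME EGE (at Km) in 100 mM KPO4, compound preincubated 10 min, then NADPH regeneration system for 60 min at room temperature. Luciferin read by luminescence; normalized to 1.43 uM quinidine.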

[7] = biological target: Lysosomal acid glucosylceramidase (Homo sapiens) (UniProt P04062); assay: Glucocerebrosidase-p2 (AID 348; in the data active = potency below about 10 µM; also: potency is read from the fitted curve at half-maximal effect); details: purified GBA, blue fluorogenic substrate, 40 min
Method in brief: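 Compounds titrated from 0.6 nM upwards against 0.2 nM enzyme in pH 5.9 citric acid/KH2PO4, taurocholate, tween-20; blue fluorogenic substrate 80 uM, 40 min room temperature, stopped and read Ex 365/Em 440 for AC50.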

[8] = AP1 Signaling Pathway (AID 357); details: ME-180 AP-1-bla reporter, EGF-induced, beta-lactamase ratio, 5 h; series mostly up to 17.2 µM; also: % is scaled to controls: 0 for no effect and ±100 for the full control effect
Method in brief: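 ME-180 cells with beta-lactamase reporter under AP-1 response element, stimulated with EC50 EGF; compounds tested in titration series, 5 h at 37 °C. CCF4 substrate added 2.5 h at room temperature; 460/530 nm emission ratio gave %activity and AC50.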

[9] = biological target: Cytochrome P450 1A2 (Homo sapiens) (UniProt P05177); assay: p450-cyp1a2 (AID 410; calls by dose curve; also: potency is read from the fitted curve at half-maximal effect;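 as to activity change, negative = inhibition: -100% = full effect of reference inhibitor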); details: recombinant CYP1A2, luciferin-ME demethylation, luminescence; series mostly up to 25.6 µM
Method in brief: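 20nM CYP1A2 with 100uM Luciferin-ME (at Km) in 100mM KPO4; compound preincubated 10 min, NADPH regeneration added, 60 min at room temperature. Luciferin quantified by luminescence after detection reagent; normalized to 57 uM furafylline.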

[10] = Stat Signaling Pathway (AID 446); details: ME-180 SIE beta-lactamase reporter, IL-6 stimulated, 5 h; series mostly up to 17.2 µM;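 also: ME-180 cervical cancer cells given 40 pM IL-6 alongside compound; SIE-controlled beta-lactamase reporter measured as 460/530 nm FRET emission ratio; % is scaled to controls: 0 for no effect and ±100 for the full control effect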
Method in brief: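 Reporter line: ME-180 cervical carcinoma, SIE-beta-lactamase. Treatment: compound with 40 pM IL-6, 5 hrs, 37 C, in low-serum OPTI-MEM with 10 mM HEPES pH 7.3. Detection: 460/530 nm fluorescence.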

[11] = biological target: Glucocorticoid receptor (Homo sapiens) (UniProt P04150); assay: GR-EFC Redistribution (AID 451; calls by dose curve; also: potency is read from the fitted curve at half-maximal effect); details: CHO-K1 GR-EFC translocation, beta-gal luminescence, 2 h
Method in brief: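 CHO-K1 cells expressing nuclear EA and GR-ED fragments of b-gal; compounds titrated up to 46 uM final, 2 h at 37 C. GR nuclear translocation read as complemented b-gal luminescence after 1 h RT detection.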

[12] = biological target: Mitogen-activated protein kinase 10 (Mus musculus) (UniProt Q61831); assay: JNK3 AlphaScreen Assay (AID 530); details: JNK3 lysate, c-Jun phosphorylation; series mostly up to 57.1 µM;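 also: kinase came from lysate of stimulated human HepG2 cells; signal reports phosphorylation of biotinylated GST-cJun 1-79 at Ser73 with 10 µM ATP; % is scaled to controls: 0 for no effect and ±100 for the full control effect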
Method in brief: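 Pre-activated (IL-1β/TNFα) JNK3 in HepG2 lysates phosphorylates biotin-GST-cJun(1-79), 10 uM ATP; anti-phospho-cJun(Ser73) AlphaScreen read at room temperature, pH 7.6 Tris buffer. Compounds pre-incubated 15 min as titrations.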

[13] = biological target: 3',5'-cyclic-AMP phosphodiesterase 4B (Homo sapiens) (UniProt Q07343); assay: qHTS Assay for Inhibitors of PDE-IV (AID 607; active = well fitted activation curve with a large enough effect in the main read-out, with a control signal flat, not every such curve was filed as active; also: % of control where 0% means no effect); details: HEK293 ACTOne CNG channel cells, membrane potential fluorescence; series mostly up to 22.9 µM
Method in brief: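 Cell-based read-out of cAMP via a modified cyclic nucleotide-gated channel and membrane potential dye (535/590 nm) in HEK293 cells expressing PDE4 endogenously. Compounds tested up to 22.9 uM final; 100 uM RO 20-1724 reference.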

[14] = biological target: Cytochrome P450 3A4 (Homo sapiens) (UniProt P08684); assay: qHTS Assay for Activators of Cytochrome P450 3A4 (AID 885; active = well fitted curve in the direction sought with a large enough effect; an effect the other way counts as inactive or inconclusive; also: nearly all actives have a fitted effect of over 65% in size; also: potency is read from the fitted curve at half-maximal effect); details: recombinant CYP3A4, Luciferin-PPXE luminescence, 60 min; series mostly up to 57.1 µM
Method in brief: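 Signal was normalized against complete inhibition by 57 uM ketoconazole. The reaction used 20nM CYP3A4 with 25uM Luciferin-PPXE, 10-min compound preincubation and a 60-min NADPH-supported step at RT.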

[15] = qHTS Assay for Lipid Storage Modulators (AID 1519; calls by dose curve); details: Drosophila S3 cells, BODIPY lipid droplet/cell ratio, laser cytometry, cells loaded with oleic acid; for activity change, negative = inhibition: at 57.5 µM (top of the series)
Method in brief: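 Cells seeded at 5,000 per well were treated with compounds over a concentration series and loaded with oleic acid (400 uM, as added). Lipid droplet fluorescence (488 nm excitation, 500-530 nm channel) was read by laser-scanning cytometry and normalized to 20 uM Triacsin C.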

[16] = Primary qHTS for small molecule stabilizers of the endoplasmic reticulum resident proteome: Secreted ER Calcium Modulated Protein (SERCaMP) assay (AID 1508630; active = well fitted curve in the direction sought with a large enough effect; an effect the other way counts as inactive or inconclusive; also: % is scaled to controls: 0 for no effect and ±100 for the full control effect); details: SH-SY5Y GLuc-SERCaMP (Gaussia luciferase released on ER calcium loss) secretion, thapsigargin, luminescence; series mostly up to 38.4 µM
Method in brief: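 GLuc-SERCaMP-expressing SH-SY5Y cells, pretreated 16 h with compound, are challenged with thapsigargin to empty ER calcium stores; after 4 h, coelenterazine is added directly to the medium and luminescence is imaged.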

[17] = tested on: HIV-1 nucleocapsid protein NCp7 (binding to TG oligonucleotide); assay: HIV Nucleocapsid (AID 346; call rule not given here;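 also: potency is read from the fitted curve at half-maximal effect; potency is for inhibitors that block NC binding and lower polarization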); details: HIV-1 NC / fluorescein-TGTGTGTG probe, fluorescence polarization
Method in brief: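 NCp7 100 nM + fluorescein TG4xF 10 nM; Hepes pH 7.5/250mM NaCl/1uM ZnCl2/0.004% PEG 20000; 1 hr RT; FP, 45 s exposure; oligo-only wells as negative control.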

[18] = measured here: cell count channel max response
[19] = measured here: lipid channel max response

Chain of Lysosomal acid glucosylceramidase (Homo sapiens) (P04062 whole entry, looked up): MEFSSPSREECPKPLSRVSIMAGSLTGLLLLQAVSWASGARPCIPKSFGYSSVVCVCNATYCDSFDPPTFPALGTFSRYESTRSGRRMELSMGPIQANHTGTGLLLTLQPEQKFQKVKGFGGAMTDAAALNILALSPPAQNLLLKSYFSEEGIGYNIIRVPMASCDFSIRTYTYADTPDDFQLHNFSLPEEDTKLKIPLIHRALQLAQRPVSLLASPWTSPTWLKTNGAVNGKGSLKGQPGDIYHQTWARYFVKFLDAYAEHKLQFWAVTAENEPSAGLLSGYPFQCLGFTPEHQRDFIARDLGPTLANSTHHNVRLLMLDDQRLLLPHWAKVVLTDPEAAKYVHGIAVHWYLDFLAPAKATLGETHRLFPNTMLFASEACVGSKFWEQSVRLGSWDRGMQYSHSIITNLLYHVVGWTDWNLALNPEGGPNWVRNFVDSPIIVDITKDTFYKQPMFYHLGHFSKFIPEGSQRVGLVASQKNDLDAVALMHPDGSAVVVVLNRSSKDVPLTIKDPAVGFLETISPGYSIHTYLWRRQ
Chain of Cytochrome P450 1A2 (Homo sapiens) (P05177 whole entry, looked up): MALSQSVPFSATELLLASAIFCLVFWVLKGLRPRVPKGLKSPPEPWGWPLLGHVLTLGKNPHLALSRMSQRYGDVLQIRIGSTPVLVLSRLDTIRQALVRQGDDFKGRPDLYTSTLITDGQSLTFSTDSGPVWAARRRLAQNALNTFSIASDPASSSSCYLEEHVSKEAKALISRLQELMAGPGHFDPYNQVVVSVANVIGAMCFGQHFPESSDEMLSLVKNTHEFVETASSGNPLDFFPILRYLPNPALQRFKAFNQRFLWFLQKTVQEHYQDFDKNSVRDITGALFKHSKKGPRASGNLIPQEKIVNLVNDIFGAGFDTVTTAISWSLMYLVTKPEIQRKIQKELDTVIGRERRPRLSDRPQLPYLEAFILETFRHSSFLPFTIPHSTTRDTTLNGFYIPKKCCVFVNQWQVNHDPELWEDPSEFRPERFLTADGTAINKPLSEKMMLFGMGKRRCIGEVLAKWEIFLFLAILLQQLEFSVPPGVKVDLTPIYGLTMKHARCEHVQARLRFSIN
Chain of Glucocorticoid receptor (Homo sapiens) (P04150 whole entry, looked up, the tested form may be a part): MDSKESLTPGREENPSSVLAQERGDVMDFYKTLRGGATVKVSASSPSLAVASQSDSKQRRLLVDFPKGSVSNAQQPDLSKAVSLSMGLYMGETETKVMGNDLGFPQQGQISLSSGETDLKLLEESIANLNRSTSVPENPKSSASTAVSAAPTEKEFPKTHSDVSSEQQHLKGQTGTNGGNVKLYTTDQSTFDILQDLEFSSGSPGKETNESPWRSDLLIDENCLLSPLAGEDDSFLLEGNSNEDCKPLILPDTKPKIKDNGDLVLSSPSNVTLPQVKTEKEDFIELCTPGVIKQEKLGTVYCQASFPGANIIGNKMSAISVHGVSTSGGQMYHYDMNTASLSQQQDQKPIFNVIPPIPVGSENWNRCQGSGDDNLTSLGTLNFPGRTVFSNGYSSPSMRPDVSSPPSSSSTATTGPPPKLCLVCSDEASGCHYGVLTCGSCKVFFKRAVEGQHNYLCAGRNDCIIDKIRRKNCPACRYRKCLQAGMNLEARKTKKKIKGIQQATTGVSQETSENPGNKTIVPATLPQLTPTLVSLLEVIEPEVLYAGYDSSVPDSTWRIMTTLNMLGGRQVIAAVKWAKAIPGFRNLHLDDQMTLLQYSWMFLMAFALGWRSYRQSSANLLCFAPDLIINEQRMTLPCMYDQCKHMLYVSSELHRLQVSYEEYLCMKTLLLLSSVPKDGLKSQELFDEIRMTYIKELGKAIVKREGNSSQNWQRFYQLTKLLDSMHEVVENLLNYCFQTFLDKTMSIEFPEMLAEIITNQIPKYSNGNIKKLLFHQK
Chain of 3',5'-cyclic-AMP phosphodiesterase 4B (Homo sapiens) (Q07343 whole entry, looked up): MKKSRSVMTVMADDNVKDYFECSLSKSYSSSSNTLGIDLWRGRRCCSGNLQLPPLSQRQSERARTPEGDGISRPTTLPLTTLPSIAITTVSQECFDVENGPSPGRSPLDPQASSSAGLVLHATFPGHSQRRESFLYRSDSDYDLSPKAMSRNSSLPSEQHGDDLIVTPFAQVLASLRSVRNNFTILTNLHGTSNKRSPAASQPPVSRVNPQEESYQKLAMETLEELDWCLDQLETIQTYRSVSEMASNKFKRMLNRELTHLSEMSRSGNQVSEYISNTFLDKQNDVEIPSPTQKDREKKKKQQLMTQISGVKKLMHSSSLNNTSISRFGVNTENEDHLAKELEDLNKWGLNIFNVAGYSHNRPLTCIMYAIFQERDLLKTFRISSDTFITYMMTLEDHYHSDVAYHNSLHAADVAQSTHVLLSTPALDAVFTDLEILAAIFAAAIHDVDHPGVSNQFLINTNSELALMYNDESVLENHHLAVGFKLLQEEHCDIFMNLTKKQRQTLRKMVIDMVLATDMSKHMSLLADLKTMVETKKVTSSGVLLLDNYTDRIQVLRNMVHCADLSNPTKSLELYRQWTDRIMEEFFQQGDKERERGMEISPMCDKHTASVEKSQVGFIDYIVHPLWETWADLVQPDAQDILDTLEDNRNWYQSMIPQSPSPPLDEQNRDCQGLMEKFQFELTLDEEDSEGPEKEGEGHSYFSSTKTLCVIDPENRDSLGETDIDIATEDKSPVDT
Chain of Cytochrome P450 3A4 (Homo sapiens) (P08684 whole entry, looked up): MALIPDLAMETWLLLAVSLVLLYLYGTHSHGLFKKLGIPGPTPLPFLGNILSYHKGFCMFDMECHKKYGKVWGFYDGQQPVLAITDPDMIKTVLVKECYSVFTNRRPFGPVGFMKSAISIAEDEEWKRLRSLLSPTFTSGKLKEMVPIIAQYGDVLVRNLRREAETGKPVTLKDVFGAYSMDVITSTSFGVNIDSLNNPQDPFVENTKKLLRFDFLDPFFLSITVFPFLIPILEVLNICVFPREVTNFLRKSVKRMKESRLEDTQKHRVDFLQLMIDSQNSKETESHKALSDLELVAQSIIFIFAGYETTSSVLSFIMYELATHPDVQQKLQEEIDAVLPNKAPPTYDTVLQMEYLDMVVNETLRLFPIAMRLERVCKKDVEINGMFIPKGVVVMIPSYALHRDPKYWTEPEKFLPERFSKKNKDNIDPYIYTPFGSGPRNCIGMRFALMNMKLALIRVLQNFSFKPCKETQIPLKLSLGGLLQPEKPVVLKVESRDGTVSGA
Chain of Cytochrome P450 2D6 (Homo sapiens) (P10635 whole entry, looked up): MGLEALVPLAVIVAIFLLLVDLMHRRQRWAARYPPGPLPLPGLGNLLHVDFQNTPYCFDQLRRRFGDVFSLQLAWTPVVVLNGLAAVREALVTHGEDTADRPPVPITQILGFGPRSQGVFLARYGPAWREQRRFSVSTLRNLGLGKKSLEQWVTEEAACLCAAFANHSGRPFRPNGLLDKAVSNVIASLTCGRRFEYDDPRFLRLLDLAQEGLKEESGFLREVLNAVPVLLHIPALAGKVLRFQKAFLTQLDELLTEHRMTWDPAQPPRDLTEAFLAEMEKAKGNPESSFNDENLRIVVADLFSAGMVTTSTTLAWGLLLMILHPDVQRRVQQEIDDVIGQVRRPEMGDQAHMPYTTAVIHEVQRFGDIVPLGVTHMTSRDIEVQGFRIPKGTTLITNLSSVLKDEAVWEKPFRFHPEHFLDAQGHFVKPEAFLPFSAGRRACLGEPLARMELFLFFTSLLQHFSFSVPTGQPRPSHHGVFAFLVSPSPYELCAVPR

N#C/C(=C\c1ccc(O)c(O)c1)C(N)=S
inactive: activity change, negative = inhibition ([1]; at 38 µM (top of the series)) -11.5% | Potency [2] > 46 µM

CC(=O)C1=C(O)C2C3c4c[nH]c5cccc(c45)CC3C(C)(C)N2C1=O (centres undefined)
inactive: Potency [3] | Potency [4] | Potency [5]

c1ccc(N2CCC3(CCNCC3)CC2)nc1
active: Potency [6] 1.26 µM

c1ccc(N2CCCC3(CCNCC3)C2)cc1
active: Potency [6] 7.94 µM

CC(C)NC(=O)N1CCC2(CC1)CCN(C(=O)Oc1ccccc1)CC2
active: Potency [14] 25.1 µM
inactive: Potency [7] > 11.4 µM | outcome [8] | Potency [9] | outcome [10] | Potency [11] > 46 µM | outcome [12] | Potency [13] | activity change, negative = inhibition [15] 2.9% | outcome [16]
-12.1%: max response [15, 18]
-6.43%: max response [15, 19]

COc1ccccc1CN1CC[C@@]2(CCCN(C(=O)Oc3ccccc3)C2)C1
13.6%: max response [15, 19]
2.61%: max response [15, 18]
inactive: Potency [17] > 20 µM | Potency [7] > 11.4 µM | outcome [8] | outcome [10] | Potency [11] > 46 µM | outcome [12] | Potency [13] | Potency [14] | activity change, negative = inhibition [15] 7.75% | outcome [16]
active: Potency [9] 10 µM

COC(=O)N1CCC2(CCN(CC(C)C)CC2)CC1
inactive: Potency [17] > 20 µM | Potency [7] > 11.4 µM | outcome [8] | Potency [9] | outcome [10] | Potency [11] > 46 µM | outcome [12] | Potency [13] | activity change, negative = inhibition [15] 0.631% | outcome [16]
-7.4%: max response [15, 18]
-4.41%: max response [15, 19]

c1csc(CN2CC[C@@]3(CCCNC3)C2)n1
-1.59%: max response [15, 18]
inactive: Potency [17] > 20 µM | Potency [7] > 11.4 µM | outcome [8] | Potency [9] | activity change, negative = inhibition ([1]; at 7.69 µM (top of the series)) -10% | outcome [10] | Potency [11] > 46 µM | outcome [12] | Potency [13] | activity change, negative = inhibition [15] 0.956% | outcome [16]
1.97%: max response [15, 19]

c1ccc(CN2CC[C@@]3(CCCNC3)C2)cc1
inactive: Potency [17] > 20 µM | Potency [7] > 11.4 µM | outcome [8] | Potency [9] | activity change, negative = inhibition ([1]; at 7.69 µM (top of the series)) 2.89% | outcome [10] | Potency [11] > 46 µM | outcome [12] | Potency [13] | Potency [14] | activity change, negative = inhibition [15] 3.83% | outcome [16]
14.7%: max response [15, 19]
8.29%: max response [15, 18]

COc1ccc(/C=C/C(=O)N2CC3C[C@@H](C2)Cn2c3cccc2=O)cc1OC
inactive: outcome [16]

CC(C)CN1CCCC2(CCN(C(=O)c3ccncc3)CC2)C1
inactive: Potency [7] > 11.4 µM | outcome [8] | outcome [10] | Potency [11] > 46 µM | outcome [12] | Potency [13] | Potency [14] | activity change, negative = inhibition [15] 5.13% | outcome [16]
11.3%: max response [15, 18]
active: Potency [9] 12.6 µM
20.9%: max response [15, 19]
